Inconclusive results are not listed. Unless noted, calls come from the whole dose curve; as a rule, active = well fitted curve in either direction with a large enough effect (not every such curve was filed as active); inconclusive = small, poorly fitted or top-dose-only effect, or another doubt; inactive = flat fitted curve, though single readings scatter.
Key:
[1] = AP1 Signaling Pathway (AID 357); conditions: ME-180 AP-1-bla reporter, EGF-induced, beta-lactamase ratio, 5 h; at 17.2 µM (top of the series) unless noted;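 note: ME-180 reporter cells stimulated with EGF at its EC50 level; % is set by controls: 0 for no effect and ±100 for the full control effect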
Outline: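 AP-1-bla ME-180 cells, Opti-MEM + 0.5% dialyzed FBS, plated overnight 37 °C. Cpd titration + EC50 EGF, 5 h 37 °C. CCF4 2.5 h RT; ex 405, em 460/530 ratio → %activity, AC50.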

[2] = NFAT Signaling Pathway (AID 444); conditions: Jurkat NFAT-bla M1, carbachol, beta-lactamase ratio, 5 h; at 17.2 µM (top of the series) unless noted;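 note: carbachol stimulus at about its EC50 of 1 µM final; % is set by controls: 0 for no effect and ±100 for the full control effect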
Outline: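 Jurkat cells with NFAT-driven β-lactamase reporter and co-expressed M1 receptor, stimulated with carbachol (final 1 uM, ~EC50), compound titration, 5 h at 37 °C. CCF4 loaded 1 h at RT; 460/530 nm ratio gave %activity and AC50.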

[3] = Stat Signaling Pathway (AID 446); conditions: ME-180 (cervical carcinoma) SIE beta-lactamase reporter, IL-6 stimulated, 5 h; at 17.2 µM (top of the series) unless noted;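 note: ME-180 cervical cancer cells given 40 pM IL-6 alongside compound; SIE-controlled beta-lactamase reporter measured as 460/530 nm FRET emission ratio; % is set by controls: 0 for no effect and ±100 for the full control effect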
Outline: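 Normalization used AC90 stimulation (300 pM IL-6) and AC90 inhibition (125 nM pan-JAK inhibitor at 40 pM IL-6). The underlying signal is SIE-driven beta-lactamase in ME-180 cells after 5 h IL-6 exposure with compound.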

[4] = biological target: Glucocorticoid receptor (Homo sapiens) (UniProt P04150); assay: GR-GFP Redistribution (AID 450;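 active = compounds whose dose series gives a full or clear partial fitted curve of increased nuclear translocation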; note: potency is the fitted concentration of half-maximal effect)
Chain of Glucocorticoid receptor (Homo sapiens) (P04150 whole entry, looked up): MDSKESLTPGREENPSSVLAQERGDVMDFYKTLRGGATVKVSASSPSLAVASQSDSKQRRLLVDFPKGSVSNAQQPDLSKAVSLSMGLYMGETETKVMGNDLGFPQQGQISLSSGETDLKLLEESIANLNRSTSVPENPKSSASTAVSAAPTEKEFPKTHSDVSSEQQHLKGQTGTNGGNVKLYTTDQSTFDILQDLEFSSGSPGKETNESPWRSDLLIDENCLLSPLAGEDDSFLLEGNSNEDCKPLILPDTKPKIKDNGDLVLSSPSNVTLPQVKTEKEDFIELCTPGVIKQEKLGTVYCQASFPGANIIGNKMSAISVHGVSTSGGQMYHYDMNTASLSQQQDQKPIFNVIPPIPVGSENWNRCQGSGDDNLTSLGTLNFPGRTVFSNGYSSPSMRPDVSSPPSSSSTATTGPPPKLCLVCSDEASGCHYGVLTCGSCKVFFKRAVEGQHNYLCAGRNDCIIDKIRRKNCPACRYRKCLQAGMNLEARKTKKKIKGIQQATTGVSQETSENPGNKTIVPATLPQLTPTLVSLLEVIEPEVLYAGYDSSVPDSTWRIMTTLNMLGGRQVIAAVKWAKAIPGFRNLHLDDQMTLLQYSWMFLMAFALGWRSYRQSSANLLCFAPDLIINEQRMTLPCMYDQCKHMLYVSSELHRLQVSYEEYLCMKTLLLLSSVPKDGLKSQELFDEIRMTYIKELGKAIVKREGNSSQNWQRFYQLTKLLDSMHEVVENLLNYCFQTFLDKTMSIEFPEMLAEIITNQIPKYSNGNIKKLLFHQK

Cc1cc(O)ccc1-c1cnc2ccccc2n1
inactive: activity change, negative = inhibition [1] 5.77% | activity change, negative = inhibition [2] -5.17% | activity, negative = inhibition [3] 21.5% | Potency [4] > 20.6 µM

CCCCC(CCC(=O)Nc1ccc(C(=O)OCC)cc1)C(=O)O (stereo not given)
inactive: activity change, negative = inhibition [1] -10.4% | activity change, negative = inhibition [2] 8.16% | activity, negative = inhibition [3] 3.27% | Potency [4] > 20.6 µM

CCN(CC)CCN1C(=O)C(=O)/C(=C(/O)c2c(C)[nH]c(C(=O)OC)c2C)C1c1ccccc1 (stereo not given)
inactive: activity change, negative = inhibition [1] 2.47% | activity change, negative = inhibition [2] -8.53% | activity, negative = inhibition [3] -3.34% | Potency [4] > 20.6 µM

O=C(Nc1ccc(Cl)cn1)C1CCCN1S(=O)(=O)c1ccccc1 (stereo not given)
inactive: activity change, negative = inhibition [1] -9.31% | activity change, negative = inhibition [2] -4.11% | activity, negative = inhibition [3] -6.7% | Potency [4] > 20.6 µM

Cc1ccc(-c2nn(CCC(=O)NCC3CCCO3)c(=O)c3ccccc23)cc1 (stereo not given)
inactive: activity change, negative = inhibition [1] -6.92% | activity change, negative = inhibition [2] -7.06% | activity, negative = inhibition [3] 4.3% | Potency [4] > 20.6 µM

COCc1[nH]nc2c1C(c1cccc(OC)c1)C(C#N)=C(N)O2 (stereo not given)
inactive: activity change, negative = inhibition [1] -19.1% | activity change, negative = inhibition [2] -19.7% | activity, negative = inhibition [3] -11% | Potency [4] > 20.6 µM

CCC1=C(C(=O)OC)C(c2cc(OC)ccc2OC)C(C#N)=C(N)O1 (stereo not given)
inactive: activity change, negative = inhibition [1] -1.51% | activity change, negative = inhibition [2] -14.5% | activity, negative = inhibition [3] 4.21% | Potency [4] > 20.6 µM

N#CCCN(CCC#N)c1nnc(-c2ccccc2)s1
inactive: activity change, negative = inhibition [1] 8.96% | activity change, negative = inhibition [2] -5.89% | activity, negative = inhibition [3] 1.66% | Potency [4] > 20.6 µM

Nn1c(SCC(=O)Nc2ccc3c(c2)OCCO3)nnc1C(F)(F)F
inactive: activity change, negative = inhibition [1] 3.25% | activity change, negative = inhibition [2] -1.93% | activity, negative = inhibition [3] 9.15% | Potency [4] > 20.6 µM

CCOc1ccc2nc(SCC(=O)Nc3ncccn3)[nH]c2c1
inactive: activity change, negative = inhibition [1] -9.31% | activity change, negative = inhibition [2] 0.119% | activity, negative = inhibition [3] -2.35% | Potency [4] > 20.6 µM

CC(C)NC(=O)N1CCOCCOCCN(C(=O)NC(C)C)CCOCCOCC1
inactive: activity change, negative = inhibition [1] 8.52% | activity change, negative = inhibition [2] 0.977% | activity, negative = inhibition [3] 0.97% | Potency [4] > 20.6 µM

CCOC(=O)c1ccc2nc(NC(NC(C)=O)(C(=O)OC)C(F)(F)F)sc2c1 (stereo not given)
inactive: activity change, negative = inhibition [1] -14% | activity change, negative = inhibition [2] -1.54% | activity, negative = inhibition [3] -10.8% | Potency [4] > 20.6 µM

CC(C)Cc1[nH]c(=O)c(C#N)c2c1COC(C)(C)C2
inactive: activity change, negative = inhibition [1] 9.17% | activity change, negative = inhibition [2] 17.3% | activity, negative = inhibition [3] 2.18% | Potency [4] > 20.6 µM

COc1cc(=O)[nH]c(=O)n1CC(=O)c1ccccc1
inactive: activity change, negative = inhibition [1] 1.4% | activity change, negative = inhibition [2] 3.25% | activity, negative = inhibition [3] 5.97% | Potency [4] > 20.6 µM

CN(Cc1ccccc1)Cc1c[nH]c2ccccc12
inactive: activity change, negative = inhibition [1] 15.6% | activity change, negative = inhibition [2] -28.7% | activity, negative = inhibition [3] 7.69% | Potency [4] > 20.6 µM

FC(F)(F)c1cccc(N2CCc3cn[nH]c32)c1
inactive: activity change, negative = inhibition [1] -1.96% | activity change, negative = inhibition [2] 0.155% | activity, negative = inhibition [3] -1.19% | Potency [4] > 20.6 µM

CCOC(=O)CC(=O)CSc1nc2c(cc1C#N)CCCCCC2
inactive: activity change, negative = inhibition [1] -15.8% | activity change, negative = inhibition [2] 2.93% | activity, negative = inhibition [3] -11.8% | Potency [4] > 20.6 µM

CCOC(=O)c1c(C)[nH]sc1=S
inactive: activity change, negative = inhibition [1] 4.4% | activity change, negative = inhibition [2] -1.05% | activity, negative = inhibition [3] -4.25% | Potency [4] > 20.6 µM

COC(=O)c1ccc(C2/C(=C(\O)c3ccc4c(c3)OCCO4)C(=O)C(=O)N2CCCN(C)C)cc1 (stereo not given)
inactive: activity change, negative = inhibition [1] 10.1% | activity change, negative = inhibition [2] 5.87% | activity, negative = inhibition [3] -5.8% | Potency [4] > 20.6 µM

CC1(C)Cc2c(sc3nc(SCC(=O)NCc4ccco4)n(-c4ccccc4)c(=O)c23)CS1
inactive: activity change, negative = inhibition [1] -19.4% | activity change, negative = inhibition [2] -13.9% | activity, negative = inhibition [3] -26.5% | Potency [4] > 20.6 µM

CN1C(=O)N(c2ccccc2)C(Nc2nncs2)C1(C)C (stereo not given)
inactive: activity change, negative = inhibition [1] 2.23% | activity change, negative = inhibition [2] -8.24% | activity, negative = inhibition [3] -1.47% | Potency [4] > 20.6 µM

COc1cccc(C2/C(=C(\O)c3ccc4c(c3)OCCO4)C(=O)C(=O)N2CCN(C)C)c1 (stereo not given)
inactive: activity change, negative = inhibition [1] -3.08% | activity change, negative = inhibition [2] 2.4% | activity, negative = inhibition [3] 9.63% | Potency [4] > 20.6 µM

O=C1CC(NCc2ccc3c(c2)OCO3)C(=O)N1Cc1ccc2c(c1)OCO2 (stereo not given)
inactive: activity change, negative = inhibition [1] -14.2% | activity change, negative = inhibition [2] 15.6% | activity, negative = inhibition [3] -1.08% | Potency [4] > 20.6 µM

COc1ccc(C(O)C(CN2CCOCC2)c2ccccc2)cc1 (stereo not given)
inactive: activity change, negative = inhibition [1] -1.55% | activity change, negative = inhibition [2] 7.08% | activity, negative = inhibition [3] 8.61% | Potency [4] > 20.6 µM

CC(NC(=O)NCCCn1ccnc1)(C(F)(F)F)C(F)(F)F
inactive: activity change, negative = inhibition [1] 18.8% | activity change, negative = inhibition [2] -6.4% | activity, negative = inhibition [3] 5.85% | Potency [4] > 20.6 µM
